Measurements taken from PubChem BioAssay AID624296 (National Center for Advancing Translational Sciences (NCATS), 2012).
Values joined by “and” are separate entries in the source; they are usually repeats but may differ in a detail not shown here. Identical values can stand only once. Among all 350,000 compounds or so, about 9,900 (2.8%) were called active. Where a call stands in place of a potency, no number is given. Not shown: some 15% with an inconclusive outcome. Calls follow the shape of the dose curve; as a rule, active = well fitted activation curve with a large enough effect; inconclusive = small, poorly fitted or top-dose-only effect; inactive = no such curve, though single readings can be large or run the other way. The sample as a whole holds a higher share of actives than the screen did. Some structures have more than one record in an assay (separate samples or runs), and their calls can disagree.

assay: A quantitative high throughput screen for small molecules that induce DNA re-replication in MCF 10a normal breast cells.; also: nearly all actives have a fitted effect of over 50% in size; conditions: MCF 10A DNA re-replication, Hoechst nuclear intensity, 48 h; series mostly up to 46.1 µM
Potency is read from the fitted curve at half-maximal effect.

| Compound | Potency |
| --- | --- |
| COc1ccccc1N1N=C(c2cccs2)CC1c1ccccc1 (configuration not stated) | inactive |
| COc1ccc(N2C(=O)CNC2=S)cc1 | inactive |
| Cc1c(O)c(C)c2c(c1O)C(=O)C[C@@H](c1ccccc1)O2 | inactive |
| COc1ccc(C2(CNC(=O)Cc3ccc(OC)c(OC)c3)CCCC2)cc1 | inactive |
| Cc1c(C(=O)Nc2cccc(S(=O)(=O)N3CCOCC3)c2)oc2ccccc12 | inactive |
| O=C(Nc1c[nH]c(=O)[nH]c1=O)OCc1ccccc1 | inactive |
| Cc1c(C(=O)N2CCCc3ccccc32)oc2ccccc12 | inactive |
| CCCSc1ccc([C@H]2N[C@@](Cc3ccccc3)(C(=O)OC)[C@H]3C(=O)N(C)C(=O)[C@@H]23)cc1 | inactive |
| O=C(COC(=O)c1ccc(F)cc1)NCC1COc2ccccc2O1 (configuration not stated) | inactive |
| CC(/C=N/NC(=O)c1ccncc1)=C\c1ccco1 | inactive |
| Cc1nc(-c2ccccc2)sc1C(=O)/C=C/N(C)C | inactive |
| COc1ccc(-c2csc(-c3cccs3)n2)cc1OC | inactive |
| Cc1cccc(CS(=O)(=O)c2ncc(Cl)c(C(=O)Nc3ccc(F)cc3)n2)c1 | inactive |
| N/C(=N\OC(=O)c1ccc2c(c1)OCO2)c1ccc(Br)cc1 | inactive |
| Cc1ccccc1-c1cc(C(=O)NCC2CC2)n(CC2CC(c3cccnc3)=NO2)n1 (configuration not stated) | inactive |
| O=C(COC(=O)Cn1[nH]c(=O)c2ccccc2c1=O)Nc1ncc(Cl)cc1Cl | inactive |
| CCN(CC(=O)Nc1ccc(NC(C)=O)cc1)C(=O)CSC(=S)N1CCCC1 | inactive |
| Cc1ccc(C(=O)CSc2ccccc2C(=O)O)cc1 | inactive |
| Cc1c(/C=N\NC(=O)c2cc3ccccc3o2)c2ccccc2n1C | 6.51 µM (active) |
| COc1ccc(CCC(=O)Nc2ccc(Cl)c(S(=O)(=O)N3CCOCC3)c2)cc1OC | inactive |
| CC(=O)NC(=O)c1ccccc1O | inactive |
| O=C(O)C(CCc1ccccn1)c1ccccc1 (configuration not stated) | inactive |
| Cc1ccc(-c2noc(-c3ccccc3C(=O)NCC3CCCO3)n2)cc1 (configuration not stated) | inactive |
| CSCCC(NC(=O)COc1ccccc1)C(=O)OCc1ccc(Cl)cc1 (configuration not stated) | inactive |
| Cc1ccc(S(=O)(=O)N(C)C)cc1NC(=O)CN1c2cccc3cccc(c23)S1(=O)=O | inactive |

| Compound | Potency |
| --- | --- |
| COc1ccc(C2=NN(C(=O)CCC(=O)O)C(c3cccs3)C2)cc1OC (configuration not stated) | inactive |
| Cc1ccc(S(=O)(=O)N2CCN(C(=O)COC(=O)/C=C/c3cccc(Cl)c3)CC2)c(C)c1 | inactive |
| Cc1sc(NC(=O)C2=COCCO2)c(C#N)c1C | inactive |
| Cc1ccc(C(=O)Nc2sc(Cc3ccc4c(c3)OCO4)c(C)c2C(N)=O)cc1 | 4.11 µM (active) |
| COc1ccc(NC(C)=O)cc1NC(=O)CN1CCN(C2c3ccccc3-c3ccccc32)CC1 | 20.6 µM (active) |
| CCCCCCC(=O)Nc1nc(C)c(-c2csc(Nc3cc(Cl)ccc3OC)n2)s1 | inactive |
| COc1cc(OC)cc(C(=O)NCC(=O)OCC(=O)NC(C)CCc2ccccc2)c1 (configuration not stated) | inactive |
| N#Cc1c(C(F)(F)F)cc(-c2ccc(Cl)cc2)nc1SCC(=O)O | inactive |
| NS(=O)(=O)c1ccc(CNC(=S)NC(=O)c2ccco2)cc1 | inactive |
| Cc1cccc(NC(=O)c2sc3nc(N4CCOCC4)c4c(c3c2N)CCCC4)c1 | 2.91 µM (active) |
| COc1ccc(-c2nc3c(s2)CCc2onc(-c4ccc(OC)cc4)c2-3)cc1 | 4.11 µM (active) |
| Nc1cc2c(cc1Br)-c1ccc(F)cc1C2=O | inactive |
| CCCCNc1nc2c(c(=O)n(C)c(=O)n2C)n1Cc1cccc(OC)c1 | inactive |
| O=c1[nH]nc(SCCS(=O)(=O)c2ccc(F)cc2)n1-c1ccccc1C(F)(F)F | 18.4 µM (active) |
| CC1CN(Cc2ccco2)C(=S)N(c2ccccc2)C1=O (configuration not stated) | inactive |
| CN[C@H](C(=O)NC[C@H]1O[C@@H](n2cnc3c(N)ncnc32)[C@H](O)[C@@H]1O)[C@@H](C)OCc1ccccc1 | inactive |
| O=C1[C@@H](c2ccccc2)[C@@H](c2ccccc2)N1c1cccnc1 | inactive |
| CN(C)/C=C/C(=O)c1ccccc1F | inactive |
| COc1ccc(-c2csc3ncnc(N4CCN(S(=O)(=O)c5cccc(F)c5)CC4)c23)cc1 | inactive |
| OC(COc1ccccc1)CN1CCN(c2cccc(Cl)c2)CC1 (configuration not stated) | inactive |
| O=C(COC(=O)c1n[nH]c2ccccc12)Nc1ccccc1Br | inactive |
| COc1ccc2[nH]c3c(c2c1)CCN1C(=O)C(CC(=O)NCCCN(C)C)C[C@H](C(=O)N2CCOCC2)[C@@]31CCC1CCCC1 (some centres not stated) | inactive |
| Cc1onc(-c2ccccc2Cl)c1C(=O)OCc1nnc(-c2ccccc2)o1 | inactive |
| NC(=O)c1ccc(NC(=O)COC(=O)c2ccc([N+](=O)[O-])cc2)cc1 | inactive |
| Cc1ccc(OCCC(=O)Nc2ccc(S(=O)(=O)Nc3nccs3)cc2)cc1 | inactive |

| Compound | Potency |
| --- | --- |
| COC1C(CO)OC(n2cnc3c(=S)nc(N)[nH]c32)C1O (configuration not stated) | inactive |
| CC1(C)C(=O)CCC2(C)C1=CCC1C2C(=O)CC2(C)C1CCC2(O)C(=O)CO (configuration not stated) | inactive |
| Cc1cc(C)c2nc(N3CCCC3)c(C#N)cc2c1 | inactive |
| C/C(=C\C(=O)c1cccnc1)Nc1ccc(C)c(C)c1 | inactive |
| COc1ccc(S(=O)(=O)N2CCOCC2)cc1NC(=O)CSc1cc(C)ccc1C | inactive |
| COc1cccc(C(=O)Nc2ccc(NC(=O)c3ccco3)cn2)c1 | inactive |
| COc1cc(/C=N\Nc2nc(-c3cccs3)c(NC(C)=O)s2)ccc1O | inactive |
| COc1ccc(-c2cc(C(=O)n3cnc4ccccc43)c3ccccc3n2)cc1 | inactive |
| CC(C)CN(Cc1c(O)ccc2c(=O)c(-c3ccccc3)coc12)CC(C)C | inactive |
| O=C1CSC(=S)N1c1ccc(O)cc1 | 16.4 µM (active) |
| COC(=O)Cc1csc(Nc2c(C)n(C)n(-c3ccccc3)c2=O)n1 | inactive |
| Oc1c(Cl)cc(Cl)c(Cl)c1Cc1c(O)c(Cl)cc(Cl)c1Cl | inactive and 920 nM (active) |
| O=C(OCc1cc(=O)n2ccsc2n1)C1(c2ccc(Cl)cc2)CC1 | inactive |
| Cc1ccccc1C(=O)NC(=S)Nc1ccc(N2CCN(C(=O)c3ccccc3)CC2)cc1 | inactive |
| Cc1cc(S(=O)(=O)c2cc3ccc(O)c(C)c3oc2=O)ccc1F | 10.3 µM (active) |
| CN(CC(=O)O)C(=O)c1ccccc1 | inactive |
| CC(=O)NCc1ccc(-c2csc(NC(=O)CCCc3nc4ccccc4c(=O)[nH]3)n2)cc1 | inactive |
| Cc1nn(-c2ncccn2)c2c1C(=O)CC(C)(C)C2Br (configuration not stated) | inactive |
| COc1ccc(-c2nn(-c3ccccc3)cc2/C=C2/SC(=S)N(CCCC(=O)O)C2=O)c(C)c1 | inactive |
| O=[N+]([O-])c1cc2ccccc2nc1-c1ccccc1 | inactive |
| Cc1noc(C)c1C(=O)OC(C)C(=O)Nc1ccc2c(c1)OCO2 (configuration not stated) | inactive |
| CCOc1ccccc1N(CC(=O)Nc1ccccc1C(=O)OC)S(C)(=O)=O | inactive |
| Cc1ccc(C(=O)Nc2ccccc2-c2ccccc2)cc1S(=O)(=O)Nc1ccccc1 | inactive |
| COc1cc(OC)cc(C(=O)NNC(=O)Cc2cccs2)c1 | inactive |
| COC(=O)c1c(NC(=O)COc2ccc(Cl)cc2Cl)sc2c1CC(C)(C)NC2(C)C | 3.26 µM (active) |

| Compound | Potency |
| --- | --- |
| CCN=C1SC(CC(=O)Nc2ccc(C)cc2)C(=O)N1CC (configuration not stated) | inactive |
| Cc1ccc(NNC(=O)c2c(F)cccc2Cl)cc1Cl | inactive |
| O=C1COc2ccc(C(=O)COC(=O)CCOc3ccccc3)cc2N1 | inactive |
| CC1CCN(C(=S)c2cccc([N+](=O)[O-])c2)CC1 | inactive |
| CCn1c(=N)c(S(=O)(=O)c2ccc(F)cc2)cc2c(=O)n3ccccc3nc21 | 13 µM (active) |
| CCOC(=O)[C@@H]1[C@H]2COc3ccc(Br)cc3[C@H]2N2C(=O)N(c3ccc(C)cc3)C(=O)[C@@]12C | inactive |
| CC(=O)c1ccc(OCCCC(=O)Nc2ccc(C)c(S(=O)(=O)N3CCOCC3)c2)cc1 | inactive |
| O=C1NC[C@@H](c2ccccc2)OC(=O)[C@H](Cc2ccc(F)cc2)CC/C=C/C[C@H]1CC(=O)N(CCO)Cc1ccccc1 | 18.4 µM (active) |
| Nc1ncnc2c1cnn2C1CC(O)C(CO)O1 (configuration not stated) | inactive |
| S=c1[nH]nc(COc2ccccc2)n1-c1ccccc1 | inactive |
| O=C(O)CCn1cc(/C=C/C(=O)c2ccc(Cl)cc2)c(-c2cccc(Br)c2)n1 | 4.11 µM (active) |
| COC(=O)c1cc2c(N)c(C(=O)c3ccc(Cl)cc3)sc2nc1C(OC)OC | 20.6 µM (active) |
| Cc1cc(C)c(S(=O)(=O)c2ccccc2)c(OC(=O)c2c(F)cccc2Cl)n1 | 16.4 µM (active) |
| CCN(CC)C(=O)[C@H]1CC(CC(=O)NCc2ccco2)C(=O)N2CCc3c([nH]c4ccccc34)[C@]12C (some centres not stated) | inactive |
| COc1ccc(N/C=C(\C2OC(=O)c3ccccc32)[N+](=O)[O-])cc1 (configuration not stated) | inactive |
| CC1(C)Cc2c(cnn2-c2cccc(F)c2)C(NC(=O)c2cc[n+]([O-])cc2)C1 (configuration not stated) | inactive |
| CCOc1ccc(NC(=O)CN(C)C(=O)c2cccc(S(=O)(=O)N3CCCC3)c2)cc1OCC | inactive |
| COc1ccc(CNC(=O)Cc2ccc(-c3ccccc3)cc2)cc1OC | 11.6 µM (active) |
| O=C(COC(=O)c1c(Cl)cccc1Cl)Nc1cccc(S(=O)(=O)NC2=NCCCCC2)c1 | inactive |
| Cc1oc2c(c1C(=O)N1CCOCC1)C(=O)c1ccccc1C2=O | 16.4 µM (active) |
| CCOC(=O)c1cc2c(=O)n3ccccc3nc2n(CC(C)C)c1=NC(=O)c1c(-c2c(F)cccc2Cl)noc1C | 3.26 µM (active) |
| COC(=O)CCCCCN1C(=O)NC(c2ccc(-c3ccccc3)cc2)C(C(=O)OCc2ccccc2)=C1C (configuration not stated) | 3.26 µM (active) |
